According to PubChem BioAssay AID1159580 (chemical genetic matrix, 2015):
Among all 5,500 compounds or so, about 2,000 (36%) were called active. Another 18% or so got no clear call; they are omitted. Cut-off read from the data, not from the text of the source: active = normalized growth mostly below about 0.91 (no sharp cut-off); inconclusive = no clear call, values can overlap the other calls; inactive = mostly above about 0.92. This is one part of the list.

Assay: chemical genetic growth profiling, strain panel (AID 1159580);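 note: tested at 20 µM; growth read once vehicle control cultures reached saturation at 30 °C; 1 = growth at the plate median or of vehicle wells; lower values mean less growth of the strain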
Details: S. cerevisiae deletion strains, growth OD

Measured: normalized growth

COC(=O)CCCOc1ccc(Cl)cc1Cl
inactive: locus YAL013W, strain DEP1, stronger effect = lower value 0.986 | locus YAL021C, strain ccr4, stronger effect = lower value 0.988 | locus YAL026C, strain drs2, stronger effect = lower value 0.966 | locus YAL030W, strain snc1, stronger effect = lower value 0.968 | locus YBL061C, strain skt5, stronger effect = lower value 0.952 | locus YBR009C, strain hhf1, stronger effect = lower value 0.955 | locus YBR021W, strain FUR4, stronger effect = lower value 0.931 | locus YBR023C, strain chs3, stronger effect = lower value 0.96 | locus YBR171W, strain sec66, stronger effect = lower value 0.916 | locus YBR229C, strain ROT2, stronger effect = lower value 0.993 | locus YBR231C, strain swc5, stronger effect = lower value 0.964 | locus YBR279W, strain paf1, stronger effect = lower value 0.961 | locus YCL011C, strain gbp2, stronger effect = lower value 0.967 | locus YCL016C, strain dcc1, stronger effect = lower value 0.959 | locus YCL029C, strain bik1, stronger effect = lower value 1 | locus YCL061C, strain MRC1, stronger effect = lower value 0.953 | locus YCL069W, strain vba3, stronger effect = lower value 0.962 | locus YCR088W, strain abp1, stronger effect = lower value 0.955 | locus YDL005C, strain med2, stronger effect = lower value 0.958 | locus YDL035C, strain GPR1, stronger effect = lower value 1 | locus YDL040C, strain nat1, stronger effect = lower value 0.954 | locus YDL074C, strain BRE1, stronger effect = lower value 0.999 | locus YDL101C, strain DUN1, stronger effect = lower value 1.02 | locus YDL134C, strain PPH21, stronger effect = lower value 0.998 | locus YDL185W, strain tfp1, stronger effect = lower value 0.988 | locus YDL192W, strain arf1, stronger effect = lower value 0.996 | locus YDR001C, strain nth1, stronger effect = lower value 0.967 | locus YDR069C, strain doa4, stronger effect = lower value 0.967 | locus YDR101C, strain arx1, stronger effect = lower value 0.987 | locus YDR137W, strain rgp1, stronger effect = lower value 0.899 | locus YDR150W, strain NUM1, stronger effect = lower value 0.989 | locus YDR159W, strain sac3, stronger effect = lower value 0.956 | locus YDR162C, strain NBP2, stronger effect = lower value 0.991 | locus YDR195W, strain ref2 0.972 | locus YDR297W, strain sur2, stronger effect = lower value 0.961 | locus YDR318W, strain mcm21, stronger effect = lower value 0.993 | locus YDR334W, strain swr1, stronger effect = lower value 0.974 | locus YDR335W, strain msn5, stronger effect = lower value 0.968 | locus YDR388W, stronger effect = lower value 0.992 | locus YDR392W, strain spt3, stronger effect = lower value 0.902 | locus YDR502C, strain sam2, stronger effect = lower value 0.995 | locus YEL003W, strain gim4, stronger effect = lower value 0.966 | locus YEL037C, strain rad23, stronger effect = lower value 0.968 | locus YEL061C, strain CIN8 (second series), stronger effect = lower value 0.961 | locus YEL061C, strain CIN8, stronger effect = lower value 0.985 | locus YER015W, strain faa2, stronger effect = lower value 0.959 | locus YER016W, strain bim1, stronger effect = lower value 0.964 | locus YER110C, stronger effect = lower value 0.995 | locus YER111C, strain swi4, stronger effect = lower value 0.956 | locus YER155C, strain BEM2 (second series), stronger effect = lower value 0.922 | locus YER155C, strain BEM2, stronger effect = lower value 0.984 | locus YER167W, strain BCK2, stronger effect = lower value 1 | locus YFR010W, strain ubp6, stronger effect = lower value 0.974 | locus YGL078C, strain dbp3, stronger effect = lower value 0.983 | locus YGL086W, strain mad1, stronger effect = lower value 0.991 | locus YGL167C, strain pmr1, stronger effect = lower value 0.953 | locus YGL173C, strain kem1, stronger effect = lower value 0.948 | locus YGL227W, strain vid30, stronger effect = lower value 0.95 | locus YGL240W, strain doc1, stronger effect = lower value 0.949 | locus YGL248W, strain PDE1, stronger effect = lower value 1 | locus YGL253W, strain hxk2, stronger effect = lower value 0.965 | locus YGR078C, strain PAC10, stronger effect = lower value 0.991 | locus YGR135W, strain pre9, stronger effect = lower value 0.994 | locus YGR229C, strain SMI1, stronger effect = lower value 0.994 | locus YGR252W, strain gcn5, stronger effect = lower value 0.977 | locus YHR013C, strain ard1, stronger effect = lower value 0.958 | locus YHR027C, strain rpn1, stronger effect = lower value 0.975 | locus YHR030C, strain SLT2, stronger effect = lower value 0.994 | locus YHR079C, strain IRE1 (second series), stronger effect = lower value 1 | locus YHR094C, strain hxt1, stronger effect = lower value 0.985 | locus YHR129C, strain ARP1, stronger effect = lower value 0.994 | locus YHR142W, strain chs7, stronger effect = lower value 0.965 | locus YHR200W, strain rpn10, stronger effect = lower value 0.996 | locus YIL066C, strain RNR3, stronger effect = lower value 0.993 | locus YIL073C, strain SPO22, stronger effect = lower value 1.07 | locus YIL125W, strain kgd1, stronger effect = lower value 0.983 | locus YIR030C, strain dcg1, stronger effect = lower value 0.994 | locus YJL092W, strain hpr5, stronger effect = lower value 0.957 | locus YJL095W, strain BCK1 (second series), stronger effect = lower value 0.955 | locus YJL095W, strain BCK1, stronger effect = lower value 0.942 | locus YJL115W, strain asf1, stronger effect = lower value 0.967 | locus YJL129C, strain trk1, stronger effect = lower value 0.931 | locus YJL134W, strain LCB3, stronger effect = lower value 0.995 | locus YJL154C, strain vps35, stronger effect = lower value 0.971 | locus YJL164C, strain tpk1, stronger effect = lower value 0.964 | locus YJL166W, strain qcr8, stronger effect = lower value 0.955 | locus YJL168C, strain set2, stronger effect = lower value 1.01 | locus YJL187C, strain SWE1 (second series), stronger effect = lower value 1 | locus YJL187C, strain SWE1, stronger effect = lower value 0.973
